Bioassay records: PubChem BioAssay, National Center for Advancing Translational Sciences (NCATS)
PI5P4Ka inh = blocks human PI5P4K alpha kinase activity; hit rate 1.2% among 330,000; PI5P4Kalpha enzyme, ADP-Glo luminescence, 60 min; active compounds read low; max response, %; P48426; active means max response of -50% or lower; inconclusive means between -30% and -50%; inactive means -30% or higher; further: value at the top dose of about 77 µM; on the % scale 0 is the no-effect control and ±100 the full control effect
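Single end-point luminescence (ADP-Glo) quantified ADP from PI5P4Kalpha turnover; ATP 5 microM final, 1 h at RT, 0.1% CHAPS and 0.28 mM EGTA in HEPES pH 7.4.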
Pol kappa inh-1 = DNA polymerase kappa (human) inhibition; Q9UBT6; purified Pol kappa, fluorescent DNA synthesis assay, 10 min; Potency, µM (titrated, usually from 107 µM), for the others: at the top dose activity, negative = inhibition, actives largely listed as inhibitors; hit rate 0.53% among 400,000; AID 588579; further: potency means the concentration at half of the fitted maximal effect; on the % scale 0 is the no-effect control and ±100 the full control effect
Target sequence (Q9UBT6 whole entry, looked up): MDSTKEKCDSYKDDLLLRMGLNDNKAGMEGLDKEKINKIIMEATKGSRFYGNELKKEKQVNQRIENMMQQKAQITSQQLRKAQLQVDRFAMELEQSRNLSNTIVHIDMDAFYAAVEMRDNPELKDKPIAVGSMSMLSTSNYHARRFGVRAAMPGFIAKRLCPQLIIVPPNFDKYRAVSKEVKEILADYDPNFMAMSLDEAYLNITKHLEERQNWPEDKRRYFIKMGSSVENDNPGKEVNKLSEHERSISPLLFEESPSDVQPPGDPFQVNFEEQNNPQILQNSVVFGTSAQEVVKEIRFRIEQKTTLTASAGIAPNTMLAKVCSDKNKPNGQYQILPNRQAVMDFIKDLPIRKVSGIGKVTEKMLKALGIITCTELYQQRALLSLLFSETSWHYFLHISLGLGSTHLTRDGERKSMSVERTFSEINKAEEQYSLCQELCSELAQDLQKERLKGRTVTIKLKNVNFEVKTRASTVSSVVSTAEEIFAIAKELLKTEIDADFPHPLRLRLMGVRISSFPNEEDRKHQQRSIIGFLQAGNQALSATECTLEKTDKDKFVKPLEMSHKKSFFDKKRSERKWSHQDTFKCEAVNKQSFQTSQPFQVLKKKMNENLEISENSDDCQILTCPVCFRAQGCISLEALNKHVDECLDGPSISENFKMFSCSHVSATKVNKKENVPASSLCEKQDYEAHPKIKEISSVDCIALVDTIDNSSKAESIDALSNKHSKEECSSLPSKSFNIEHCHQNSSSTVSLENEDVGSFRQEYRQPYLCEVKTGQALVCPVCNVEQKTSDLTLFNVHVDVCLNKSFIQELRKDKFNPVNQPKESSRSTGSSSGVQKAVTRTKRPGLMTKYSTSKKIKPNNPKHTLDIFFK
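50 nM final substrate added after 15 min RT preincubation of 10 nM Pol kappa with compound; fluorescence read at 0 and 10 min.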
WRN helicase inh-1 = blocks human WRN helicase; Q14191; WRN helicase unwinding, fluorescent forked duplex, kinetic; Potency, µM (doses to about 114 µM), without a hit: top-dose activity change, negative = inhibition, usual class: inhibitors; hit rate 0.46% among 360,000; further: potency means the concentration at half of the fitted maximal effect; on the % scale 0 is the no-effect control and ±100 the full control effect; nearly all actives have a fitted effect of over 55% in size
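WRN at 20 nM final was preincubated with compound for 15 min at room temperature; reaction started with 100 nM forked duplex oligonucleotide carrying fluorophore and quencher plus 2 mM ATP (final). Unwinding followed kinetically by red fluorescence (ex 525/em 598 nm).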
Pol iota inh = DNA polymerase iota (human) inhibition; Q9UNA4; Potency, µM (top dose mostly 115 µM), for the others: top-dose activity, negative = inhibition, hits mostly inhibitors; Pol iota fluorescent replication assay, 10 min; hit rate 1% among 390,000; further: potency means the concentration at half of the fitted maximal effect
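Pol iota at 10 nM preincubated 15 min with compounds at room temperature; reaction started with fluorescent substrate, 50 nM final. Fluorescence read kinetically at 0 and 10 min; buffer-only wells as negative control.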
Pol eta inh-1 = blocks human DNA polymerase eta activity. recombinant Pol eta, fluorescent DNA replication assay. Potency, µM (doses to about 114 µM), inactives show at the highest dose activity change, negative = inhibition, hits mostly inhibitors. hit rate 1.2% among 390,000. AID 588591; further: potency means the concentration at half of the fitted maximal effect; on the % scale 0 is the no-effect control and ±100 the full control effect
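Pol eta (10 nM) was preincubated with compounds for 15 min at room temperature, after which fluorescent replication substrate (50 nM final) was added to start the reaction. Fluorescence was read kinetically at 0 and 10 min.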
Pol beta inh-1 = DNA polymerase beta (human) inhibition; Pol beta primer extension/strand displacement, fluorescence kinetic; Potency, µM (top dose mostly 114 µM), for inactives: top-dose activity change, negative = inhibition, usual class: inhibitors; hit rate 1.3% among 340,000; AID 485314; further: potency means the concentration at half of the fitted maximal effect; on the % scale 0 is the no-effect control and ±100 the full control effect
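Homogeneous kinetic assay of primer extension and strand displacement by 10 nM Pol beta, preincubated 15 min at room temperature with compound before 50 nM substrate (final) was added. Read at 0 and 10 min; four-parameter Hill fit.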
Pol beta inh-2 = Human Pol beta inhibitor hit validation | shares compounds with Pol beta inh-1 | Pol beta primer extension/strand displacement, fluorescence kinetic | Potency, µM, most hits filed as inhibitors | hit rate 87% among 250 | AID 540280; calls by dose curve; further: potency means the concentration at half of the fitted maximal effect
Klenow inh = Klenow polymerase inhibition, pol beta selectivity check; shares compounds with Pol beta inh-1; AID 540300; 250 tested, under 10 active; Klenow exo- polymerase counter-screen, fluorescent DNA substrate; activity change, negative = inhibition, % at 57.1 µM
HIV RT inh = inhibits HIV-1 reverse transcriptase in counter-screen | HIV-1 RT polymerase activity, counter-screen | 250 tested, under 10 active | shares compounds with Pol beta inh-1 | activity % (negative = inhibition, positive = activation), % at 57.1 µM
POLB valid = validation of human DNA polymerase beta inhibitors. hit rate 91% among 110. inhibition, % at 10 µM. radiolabeled primer extension gel assay, phosphorimager. shares compounds with Pol beta inh-1;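 active means inhibition at 10 µM of 30% or more; inconclusive means no clear call, values can overlap the other calls; inactive means inhibition at 10 µM under 30%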
Pol iota confirm = Confirm cherry-picked inhibitors of human polymerase iota. shares compounds with Pol kappa inh-1. Pol iota primer extension, TAMRA/BHQ fluorescence. Potency, µM, hits mostly inhibitors. hit rate 77% among 1,500; further: potency means the concentration at half of the fitted maximal effect
Pol kappa inh-2 = confirmation of human DNA polymerase kappa inhibitors; shares compounds with Pol eta inh-1; purified Pol-kappa, fluorescent strand-displacement substrate; Potency, µM, actives largely listed as inhibitors; hit rate 76% among 920; AID 720501; further: potency means the concentration at half of the fitted maximal effect
Pol eta inh-2 = confirmation of human DNA polymerase eta inhibitors. shares compounds with Pol eta inh-1. Pol eta primer extension, TAMRA/BHQ fluorescence, 10 min. Potency, µM, actives largely listed as inhibitors. hit rate 64% among 2,600; further: potency means the concentration at half of the fitted maximal effect
WRN helicase inh-2 = WRN helicase inhibition, cherry-pick retest; shares compounds with WRN helicase inh-1; WRN helicase DNA unwinding, fluorescence kinetic; Potency, µM (doses to about 57.1 µM), without a hit: top-dose activity, negative = inhibition, usual class: inhibitors; hit rate 63% among 610; AID 720497; further: potency means the concentration at half of the fitted maximal effect; nearly all actives have a fitted effect of over 65% in size
TO DNA binding = binds DNA, flagged in WRN inhibitor counterscreen; shares compounds with WRN helicase inh-1; hit rate 10% among 610; thiazole orange DNA binding displacement, fluorescence; AID 720499; Potency, µM (doses to about 57.1 µM), for inactives: at the top dose activity change, negative = inhibition, actives largely listed as inhibitors;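 further: drop in dye fluorescence marks compound binding to DNA; potency means the concentration at half of the fitted maximal effect; on the % scale 0 is the no-effect control and ±100 the full control effect; nearly all actives have a fitted effect of over 60% in size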
BLM counter = blocks human BLM helicase in WRN counterscreen; shares compounds with WRN helicase inh-1; hit rate 60% among 610; Recombinant BLM helicase DNA unwinding, red fluorescence; AID 720503; Potency, µM (series often up to 57.1 µM), for the others: at the highest dose activity change, negative = inhibition, most hits filed as inhibitors; further: potency means the concentration at half of the fitted maximal effect; nearly all actives have a fitted effect of over 60% in size
ADP-Glo counter = ADP-Glo luciferase interference, PI5P4K counter-screen | 1,100 tested, under 10 active | shares compounds with PI5P4Ka inh | ADP-Glo detection counter-screen, luciferase luminescence, no enzyme | Potency, µM (top dose mostly 76.9 µM), without a hit: at the top dose activity change, negative = inhibition, most hits filed as inhibitors
An asterisk follows results filed as active; ? = inconclusive; nt = not tested or not shown; [ ] = remark or other dose. The list is not random: actives were taken first. Their share in the collection is about 2.8%. Unless noted, the call rests on the fitted dose curve; in most records, active means well fitted curve in the direction sought with a large enough effect; inconclusive means small, poorly fitted or top-dose-only effect, or another doubt; inactive means no such curve, though single readings can be large; an effect the other way counts as inactive or inconclusive.

SMILES	PI5P4Ka inh	Pol kappa inh-1	WRN helicase inh-1	Pol iota inh	Pol eta inh-1	Pol beta inh-1	Pol beta inh-2	Klenow inh	HIV RT inh	Pol iota confirm	Pol eta inh-2	ADP-Glo counter	others
CSc1ccc(CNC(=O)c2sc3ncnc(N(C)C4CCCCC4)c3c2C)cc1	nt	-9%[60.1 µM]	nt	-7%	-23%	-12%	nt	nt	nt	nt	nt	nt
CCCS(=O)(=O)Nc1cccc(-c2cn3ccc(C)cc3n2)c1	nt	7%	nt	-13%	-6%	30%	nt	nt	nt	nt	nt	nt
Cc1nonc1NC(=O)CSc1nc2ccccc2[nH]1	-4	-5%	-29%	?	?	?	nt	nt	nt	nt	nt	nt
Cc1nn(-c2ccccc2)c2nc(-c3ccco3)cc(C(=O)O)c12	?	28µM*	?	?	7.9µM*	14µM*	25*	-37	?	nt	30*	nt	POLB valid=65*;WRN helicase inh-2=?;TO DNA binding=-25%;BLM counter=-15%
N#Cc1ccccc1CN1C(=O)NC2(CCCCCC2)C1=O	-3	-22%	2%	-1%	-2%	11%	nt	nt	nt	nt	nt	nt
Cn1c(SCC(=O)Nc2ccc3nc(SCC(=O)N4CCCC4)sc3c2)nnc1-c1ccccc1	-64*	79µM*	?	?	14µM*	7.1µM*	13*	-8	19	75*	nt	-7%
O=C(N/N=C/c1ccncc1)c1cccc(S(=O)(=O)Nc2ccc(Cl)cc2)c1	-5	28µM*	22µM*	28µM*	50µM*	?	nt	nt	nt	47*	67*	nt	WRN helicase inh-2=14µM*;TO DNA binding=31%;BLM counter=12µM*
Cc1ccc(N2C(=O)c3ccc(C(=O)O)cc3C2=O)cc1C	nt	-11%	6%	16%	-18%	0%	nt	nt	nt	nt	nt	nt
CCOC(=O)c1ccccc1NC(=O)c1ccc2nccnc2c1	-24	?	-12%	?	20µM*	8.9µM*	28*	-3	3	?	30*	nt	POLB valid=54*
CCN(C(=O)COC(=O)c1ccc2[nH]c3c(c2c1)CCCC3)C1CCS(=O)(=O)C1 (stereo unspecified)	-4	-13%	-2%	101%	-14%	15%	nt	nt	nt	nt	nt	nt
O=C(Cc1ccccc1)Nc1ccc(C(=O)Nc2ccc(O)cc2)cc1	0	-5%	-12%	19%	-22%	-17%	nt	nt	nt	nt	nt	nt
CNC(=O)COC(=O)c1cc(-c2ccco2)nc2ccccc12	-87*	25µM*	79µM*	?	11µM*	3.5µM*	28*	-38	?	21*	19*	1%	POLB valid=100*;WRN helicase inh-2=15µM*;TO DNA binding=-29%;BLM counter=4.8µM*
CCCCCCCCCC(=O)N1c2ccccc2NC(=O)C1CC(=O)Nc1ccc(C(=O)O)cc1 (stereo unspecified)	-1	-3%	-4%	5%	-21%	-1%	nt	nt	nt	nt	nt	nt
CCOC(=O)c1nnn(-c2ccccc2)c1C	0	-4%	0%	-4%	-9%	-20%	nt	nt	nt	nt	nt	-1%
CC(C)(C)NC(=O)C(c1ccccc1F)n1c(=O)c(-c2ccco2)nc2ccccc21 (stereo unspecified)	-24	nt	-3%	nt	nt	nt	nt	nt	nt	nt	nt	nt
COc1ccc(N2CCN(C(=O)c3[nH]c(C(F)(F)F)nc3-c3ccccc3)CC2)cc1	-4	nt	0%	nt	nt	nt	nt	nt	nt	nt	nt	2%
O=C(Cn1cnc2scc(-c3cccc([N+](=O)[O-])c3)c2c1=O)NCc1ccco1	-94*	79µM*	?	20µM*	20µM*	10µM*	16*	-12	?	47*	60*	4%	Pol kappa inh-2=47*
Cc1csc(NC(=O)c2cc(-c3ccco3)nc3ccccc23)n1	-57*	?	?	?	25µM*	7.9µM*	11*	-34	23	nt	76*	-8%
CCSc1nc(O)cc(=O)[nH]1	-2	-4%	0%	-26%	?	47%	nt	nt	nt	nt	nt	nt
O=C(Cc1ccc(S(=O)(=O)N2CCOCC2)s1)Nc1nc2c(s1)CCCC2	-66*	18µM*	35µM*	?	4µM*	7.1µM*	28*	-36	28	34*	30*	-3%	POLB valid=99*;Pol kappa inh-2=21*
Cc1cc(=O)oc2cc(OCc3ccc(C(=O)OCC(=O)NC4CCS(=O)(=O)C4)cc3)ccc12 (stereo unspecified)	6	79µM*	-32%	20µM*	22µM*	3.5µM*	25*	-20	-4	38*	27*	nt	POLB valid=75*
Cc1cc(C2C(C#N)=C(N)OC3=C2C(=O)CCC3)c(C)s1 (stereo unspecified)	-13	-4%	-1%	9%	12%	22%	nt	nt	nt	nt	nt	nt
COC(=O)c1ccccc1NC(=O)c1noc2c1CCC2	nt	?	?	20µM*	20µM*	10µM*	32*	-33	7	38*	30*	nt	POLB valid=73*;WRN helicase inh-2=17µM*;TO DNA binding=-20%;BLM counter=4.8µM*
